Values without a mark were called inactive. The source made the active and inactive calls. The rule behind the calls is not given here.
Molecular target: Estrogen receptor (Homo sapiens) (UniProt P03372)
Test: displacement of fluorescent estrogen from ERalpha – cell-based, Cos7 ERalpha-GFP, flow cytometry, primary screen (AID 1211);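 note: 0% = DMSO vehicle wells and 100% = no E2-Alexa633 signal left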
Details: fluorescent ligand competition, at 10 µM, hits give high values

Chain of Estrogen receptor (Homo sapiens) (P03372 whole entry, looked up): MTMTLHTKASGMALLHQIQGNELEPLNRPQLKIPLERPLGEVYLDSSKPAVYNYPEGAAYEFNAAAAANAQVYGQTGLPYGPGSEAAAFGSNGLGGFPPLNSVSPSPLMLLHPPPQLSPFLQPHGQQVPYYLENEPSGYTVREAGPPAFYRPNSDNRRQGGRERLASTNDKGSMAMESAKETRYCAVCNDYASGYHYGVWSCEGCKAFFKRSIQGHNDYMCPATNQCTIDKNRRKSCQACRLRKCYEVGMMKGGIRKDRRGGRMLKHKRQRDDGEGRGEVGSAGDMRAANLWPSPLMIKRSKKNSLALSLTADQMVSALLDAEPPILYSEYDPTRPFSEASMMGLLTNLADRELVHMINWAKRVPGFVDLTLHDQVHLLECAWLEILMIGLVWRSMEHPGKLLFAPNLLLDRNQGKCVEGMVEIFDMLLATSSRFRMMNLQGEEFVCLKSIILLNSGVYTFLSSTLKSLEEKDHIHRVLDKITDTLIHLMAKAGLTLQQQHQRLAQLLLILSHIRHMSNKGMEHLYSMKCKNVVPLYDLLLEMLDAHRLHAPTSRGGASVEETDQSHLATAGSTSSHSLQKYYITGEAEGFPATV

Row | Structure (SMILES) | inhibition of ligand binding
1 | COc1ccc(N2Cc3cccc(C(=O)N4CCN(C(=O)c5ccco5)CC4)c3C2=O)cc1 | 20%
2 | CCN1CCc2nc(NC(=O)Cc3ccc4c(c3)OCCO4)sc2C1 | 36%
3 | O=C1CC(=O)N2N=C(c3ccc([N+](=O)[O-])cc3)SC2=N1 | 38%
4 | O=C(O)c1cc(-c2ccco2)nc2ccc(Br)cc12 | 21%
5 | O=C(CCCn1c(=S)[nH]c2ccccc2c1=O)N1CCN(c2cccc(Cl)c2)CC1 | 55%
6 | O=C(c1cc2ncc(Br)cn2n1)N1CCOCC1 | 54%
7 | Oc1ccc(C2=Nn3c(nnc3-c3ccco3)SC2)cc1O | 32%
8 | Cc1ccc(Nc2nnc(SCC(=O)NCc3ccco3)s2)cc1 | 10%
9 | COc1ccc(C2Nc3ccccc3C(=O)N2c2ccccc2)cc1Cn1cc([N+](=O)[O-])cn1 (stereo not drawn) | 29%
10 | Cc1nn(-c2ccccc2)c2sc(C(=O)c3c(N)n(C)c(=O)n(C)c3=O)cc12 | 0%
11 | O=C1NC(c2ccc(Br)cc2)Nc2sc3c(c21)CCC3 (stereo not drawn) | 29% (active)
12 | COc1ccc(-n2c(SCC(=O)Nc3nccs3)nc3sc4c(c3c2=O)CCN(C)C4)cc1 | 30%
13 | CCCCn1c(NC(=O)CC)c(C#N)c2nc3ccccc3nc21 | 35%
14 | O=C(COC(=O)CCC(=O)c1cccs1)NCc1ccco1 | 42% (active)
15 | O=C(O)c1ccc(NS(=O)(=O)c2ccc3c(c2)C2C=CCC2C(c2ccccc2F)N3)cc1 (stereo not drawn) | 62%
16 | CCC(=O)Oc1ccc(/C(CC)=C(\CC)c2ccc(OC(=O)CC)cc2)cc1 | 77% (active)
17 | CCOC(=O)c1c(C)[nH]c(C)c1C(=O)CSc1nnc(-c2cc(OC)c(OC)c(OC)c2)o1 | 57%
18 | O=C(O)C1CSC(c2coc3ccccc3c2=O)N1 (stereo not drawn) | 6%
19 | Cc1ccc(C)n1-c1sccc1C(=O)O | 36%

Row | Structure (SMILES) | inhibition of ligand binding
20 | O=C(Nc1sc2c(c1C(=O)O)CCC2)c1ccccc1 | 15%
21 | COc1ccc(C2Nc3ccccc3C(=O)N2c2ccccc2)cc1COc1ccccn1 (stereo not drawn) | 17%
22 | O=C(Nc1ccc2c(c1)nc1n2CCSC1)c1ccco1 | 20%
23 | O=C(Cc1ccccc1)Nc1ccc2oc(-c3cccnc3)nc2c1 | 32%
24 | COc1ccc(NC(=O)C(c2ccccc2)N(C)C(=O)c2ccc(=O)[nH]c2)cc1 (stereo not drawn) | 49% (active)
25 | CCN1CCN(Cc2c(O)c(Cl)cc3c(C)cc(=O)oc23)CC1 | 31%
26 | CC(C)(C)c1nnc2sc(SC/C(O)=C(\C#N)c3nc4ccccc4[nH]3)nn2c1=O | 20%
27 | Nc1ccc(-n2cnc3cc([N+](=O)[O-])ccc32)cc1 | 41% (active)
28 | COc1ccc2c(c1)c1nc3ccccc3nc1n2CCCN1C(=O)c2ccccc2C1=O | 46%
29 | COc1ccc(-c2ccc(=O)[nH]n2)cc1 | 22%
30 | COc1cccc(-c2nnc(NC(=O)Cc3cccs3)s2)c1 | 52%
31 | CN(C)c1ccc(N=Cc2ccco2)cc1 | 37%
32 | Cc1[nH]c2ccc(-c3nnc(SCC(=O)c4ccccc4F)o3)cc2c1C | 43%
33 | Cc1noc(C)c1COc1ccc(C(=O)OCC(=O)N2c3ccccc3NC(=O)C2(C)C)cc1 | 59%
34 | CCOC(=O)c1ccc(NC(=O)CSc2nc(C)cc(=O)[nH]2)cc1 | 49%
35 | CC(C)CN(C(=O)COC(=O)c1cc2c(s1)CCC2)C1CCS(=O)(=O)C1 (stereo not drawn) | 47%
36 | NC(=O)c1c(NC(=O)c2cc3ccccc3o2)sc2c1CCC2 | 43%
37 | O=C(Cn1ncc2c(=O)oc3ccccc3c21)Nc1nc2ccccc2s1 | 7%
38 | O=C(COC(=O)c1ccccc1)NCc1ccco1 | 29%
